Screening results from PubChem.
Only some compounds are listed: those with a hit (about 3.5% of all), similar ones and a draw of the others.
TEAD-YAP block: TEAD-YAP interaction inhibition, primary screen, TEAD-YAP interaction inhibitor project, luminescence, HEK-TIYL cells. TEAD-Gal4/YAP UAS-luciferase luminescence. inhibition, % at 9.12 µM. hit rate 1.4% among 640,000. AID 1259422, 2018; in the data active = inhibition above about 32%;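 also: 0% = median of test compound wells and 100% = reference inhibitor wells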
FBW7 activator: FBW7 E3 ligase activators, primary screen, biochemical, AlphaScreen, human | hit rate 0.13% among 650,000 | F-box/WD repeat-containing protein 7 (Homo sapiens), Q969H0 | normalized activity (activation), % at 26.1 µM | AlphaScreen FBW7–phospho-cyclin E peptide binding, activator screen | AID 1259310, 2017; in the data active = normalized activity above about 1.9%;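 also: purified mutant Fbw7 with reduced substrate affinity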
MITF primary: MITF inhibitors, primary screen, biochemical, AlphaScreen, human; Microphthalmia-associated transcription factor (Homo sapiens), O75030; hit rate 0.91% among 650,000; AlphaScreen MITF homodimerization, bead proximity signal; inhibition, % at 2.6 µM; in the data active = inhibition above about 50%;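 also: 0% = vehicle wells with protein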
Target sequence (O75030 whole entry, looked up): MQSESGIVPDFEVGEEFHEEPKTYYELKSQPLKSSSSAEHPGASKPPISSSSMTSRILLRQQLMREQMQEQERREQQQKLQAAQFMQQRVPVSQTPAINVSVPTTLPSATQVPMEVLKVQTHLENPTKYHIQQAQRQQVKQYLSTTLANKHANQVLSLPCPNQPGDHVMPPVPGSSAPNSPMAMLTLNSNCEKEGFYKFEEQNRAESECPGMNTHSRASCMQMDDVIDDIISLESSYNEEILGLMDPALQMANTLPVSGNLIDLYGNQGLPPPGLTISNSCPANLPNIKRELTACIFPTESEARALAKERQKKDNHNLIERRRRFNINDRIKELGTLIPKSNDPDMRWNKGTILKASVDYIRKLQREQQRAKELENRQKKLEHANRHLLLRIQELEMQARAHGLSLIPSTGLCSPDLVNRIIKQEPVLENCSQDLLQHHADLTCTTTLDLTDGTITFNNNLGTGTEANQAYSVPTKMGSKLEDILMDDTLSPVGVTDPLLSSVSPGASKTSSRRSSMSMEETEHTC
GPR151 activ: activators of human GPR151, primary screen, cell-based, PathHunter beta-arrestin, luminescence; G-protein coupled receptor 151 (Homo sapiens), Q8TDV0; PathHunter beta-arrestin GPR151 cells; activation, % at 11.2 µM; hit rate 1% among 650,000; AID 1508602, 2020; in the data active = activation above about 4.9%;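 also: 0% = median of compound wells and 100% = cells with positive control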
MITF confirm: MITF inhibitors, retest of hits, confirmation, biochemical, AlphaScreen, triplicate; shares compounds with MITF primary; AlphaScreen MITF homodimerization, biotin/His-MITF beads; inhibition, % at 2.6 µM; hit rate 16% among 4,700; AID 1259372, 2018;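 active = inhibition above a cutoff derived from the DMSO control wells, cut at about 28% in these data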;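 also: 0% = MITF dimer wells with DMSO only; inhibitors lower the bead chemiluminescence by keeping MITF from dimerizing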
AlphaScreen intf2: AlphaScreen optical interference compounds, counter-screen for MITF inhibitor project, biochemical, triplicate; shares compounds with MITF primary; LysRS AlphaScreen counterscreen, signal interference; inhibition, % at 2.6 µM; hit rate 7.6% among 4,700; AID 1259376, 2018;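 active = inhibition above a cutoff derived from the DMSO control wells, cut at about 30% in these data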
The depositor's hits bear a star; . = not tested or not shown.

SMILES | TEAD-YAP block | FBW7 activator | MITF primary | GPR151 activ | MITF confirm | AlphaScreen intf2
O=C(Nc1cc(C(=O)Nc2ccc(S(=O)(=O)O)cc2S(=O)(=O)O)cc(C(=O)Nc2ccc(S(=O)(=O)O)cc2S(=O)(=O)O)c1)Nc1cc(C(=O)Nc2ccc(S(=O)(=O)O)cc2S(=O)(=O)O)cc(C(=O)Nc2ccc(S(=O)(=O)O)cc2S(=O)(=O)O)c1 | -8.9 | -0.2 | 24.4 | -1.6 | . | .
c1ccc(Oc2cccc(OCCn3cncn3)c2)cc1 | -9.6 | 0.0 | 67.2* | 4.5 | -2.3 | 5.7
Cc1nnc(-c2cccc(NC(=O)C3CCN(CC4CCOC4)CC3)c2)s1 (stereo not given) | -4.0 | -0.2 | -3.7 | 1.2 | . | .
Fc1ccc(CN2CCN(C3CCC(c4ccccc4)CC3)CC2)cc1 (stereo not given) | -0.8 | 0.0 | 65.8* | 0.7 | 1.1 | 8.6
CCOc1cc(C#N)c(NC(=O)c2cc([N+](=O)[O-])ccc2N2CCOCC2)cc1OCC | -10.0 | 0.0 | 67.0* | -0.5 | 14.7 | 8.2
COc1ccc(CN2CCN(Cc3cccc([N+](=O)[O-])c3)CC2)cc1OCc1ccccc1 | -1.4 | -0.3 | 69.2* | 0.2 | 5.5 | -1.5
CCOc1cc(CN2CCN(C3CCCCCC3)CC2)ccc1OC | -4.9 | 0.0 | 55.2* | -0.1 | -1.4 | 8.4
COc1ccc(CN2CCN(Cc3ccc(F)cc3)CC2)cc1OCc1ccccc1 | -5.0 | 0.0 | 79.2* | -0.1 | 16.2 | 18.5
Cc1ccc(CN2CCN(Cc3ccccn3)CC2)cc1 | -1.6 | 0.2 | 67.8* | -1.3 | -3.4 | 1.4
C=CCn1c(=O)/c(=C\C=C2\C=CN(CC)c3ccccc32)s/c1=C\c1sc(-c2ccccc2)c(-c2ccccc2)[n+]1CC | 1.7 | -0.1 | -45.4 | -0.2 | . | .
Cc1cc(C(=O)NCC2Cc3cccc(-c4ncccn4)c3O2)c(=O)[nH]c1C (stereo not given) | 0.4 | 0.0 | -4.7 | 1.0 | . | .
COC(=O)CCN1CCN(S(=O)(=O)c2ccc(OC)cc2)CC1 | 4.8 | 0.0 | 59.5* | 0.1 | -9.4 | -3.8
COc1ccc(NC(=S)N2CCN(Cc3ccc4c(c3)OCO4)CC2)cc1 | -9.7 | 0.4 | 15.4 | -0.7 | . | .
CCOC(=O)CN1C(=O)/C(=C2\SC(N)=NC2=O)c2ccccc21 | 12.6 | -0.1 | -19.1 | 1.1 | . | .
CCCCC(=O)N/N=C(\C)CC(=O)Nc1cccc(I)c1 | -9.4 | 0.0 | 0.9 | 1.0 | . | .
O=C(CCCn1c(SCC(=O)OCc2ccccc2)nc2ccsc2c1=O)NCc1ccc2c(c1)OCO2 | 1.7 | 0.2 | 3.3 | -0.2 | . | .
COc1ccc(OC)c(NC(=O)c2cccc(-n3cc(NC(=O)Cc4cccc(C)c4)cn3)c2)c1 | 9.7 | 0.0 | 9.6 | 0.6 | . | .
COc1ccccc1COCC(O)CNCC1(N2CCCCC2)CCCCC1 (stereo not given) | 5.1 | -0.2 | 68.5* | 2.0 | -7.0 | -1.8
C=CCN(CC=C)C(=O)C1CCN(Cc2cc(Br)c(O)c(OC)c2)CC1 | -4.4 | 0.6 | 69.3* | 0.3 | -13.3 | -4.4
Cc1ccc(-c2nc(-c3nonc3N)no2)cc1 | -30.4 | 0.1 | 8.5 | 1.6 | . | .
O=C(NNC(=S)Nc1ccc(Cl)c(Cl)c1)c1ccccn1 | 39.3* | -1.0 | 113.6* | -0.1 | 109.9* | 100.2*
CCN(Cc1ccccc1)C(=O)CSc1nc2n[nH]c(C)c2c(=N)n1-c1cccc(C)c1 | 11.5 | -0.1 | -1.0 | -0.4 | . | .
c1cc(-n2cnc3c(NC4CC4)nc(NCc4ccc5c(c4)OCO5)nc32)cs1 | -34.8 | -0.1 | -1.5 | 1.0 | . | .
Cc1cc(NS(=O)(=O)c2ccc(NC(=O)CCCOc3ccccc3)cc2)no1 | 1.9 | 0.0 | 7.5 | -0.1 | . | .
CC(C)CCN(CC(=O)O)S(=O)(=O)c1cccs1 | -7.8 | -0.1 | -1.0 | 1.2 | . | .
SMILES | TEAD-YAP block | FBW7 activator | MITF primary | GPR151 activ | MITF confirm | AlphaScreen intf2
O=C(c1ccc(F)cc1)N1CCN(Cc2ccc(F)cc2)CC1 | 4.9 | 0.1 | 52.0* | -1.9 | -4.5 | 1.0
O=C(/C=C/c1ccccc1)NCc1ccc(Cl)cc1 | -2.3 | 0.2 | 52.0* | 0.1 | 3.9 | -1.9
CC(NCCN(C)C)C(=O)Nc1ccc2c(c1)OCO2 (stereo not given) | 3.3 | -0.3 | 73.3* | 0.2 | 2.6 | 2.4
COc1ccc(/C(C)=N/NC(=O)c2cccc(F)c2)cc1OC | -12.1 | 0.0 | -9.3 | -0.8 | . | .
Cc1ccc(C(=O)COC(=O)C(C(C)C)N2C(=O)C3C4C=CC(C4)C3C2=O)cc1[N+](=O)[O-] (stereo not given) | -2.6 | -0.1 | 82.0* | 1.8 | 7.5 | 10.7
Fc1cccc(F)c1CNCC1NCCc2ccccc21 (stereo not given) | 7.8 | 0.1 | 78.1* | 1.2 | -2.7 | 9.5
CS(=O)(=O)N(CC(=O)N1CCN(Cc2ccc3c(c2)OCO3)CC1)c1ccc(F)cc1 | 2.2 | 0.1 | 74.9* | 0.3 | -5.4 | -1.7
Cc1ccn2c(N)c(-c3ccccc3)nc2c1 | -7.8 | 0.1 | 15.7 | -0.9 | . | .
Cc1c(Cl)c(=O)[nH]c2nnc(C(F)(F)F)n12 | -0.6 | 0.2 | 15.8 | -0.5 | . | .
CCOC(=O)c1c(CSc2ccccc2)n(-c2ccccc2)c2cc(Br)c(OC(C)=O)cc12 | 4.0 | -0.1 | 0.9 | 0.0 | . | .
CC(=O)Nc1ccc(N=c2ssc3c2-c2cc(C)ccc2NC3(C)C)cc1 | 12.9 | -0.2 | 3.7 | 0.0 | . | .
COC(=O)C(=Cc1ccc(OC)c(C(=O)O)c1)C(=O)OC | -7.8 | 0.1 | 63.5* | 0.0 | -16.4 | -8.4
O=[N+]([O-])c1cccc(OCCCN2CCN(Cc3ccccc3)CC2)c1 | 2.4 | -0.2 | 76.2* | -1.6 | 2.9 | -0.1
CCCCCC(C)(C)NC(=O)CN1CCOCC1 | -1.6 | 0.0 | 51.1* | -0.1 | 11.1 | 7.7
CC1CCCC(C)N1C(=O)CSc1nc2ccc([N+](=O)[O-])cc2s1 (stereo not given) | -2.6 | 0.0 | 5.0 | -0.5 | . | .
COc1ccc(/C=C2\SC(=S)NC2=O)cc1O | -3.5 | -0.2 | 5.8 | -1.7 | . | .
Cc1ccc(Cn2nnc3c(=O)[nH]c(C4CCN(C(=O)C(F)(F)F)CC4)nc32)cc1 | 0.6 | 0.5 | 75.5* | -0.1 | 4.6 | 13.9
C#CCOc1ccc(/C=C2/C(=O)ON=C2C)cc1OC | -0.4 | 0.1 | 19.5 | -1.5 | . | .
COc1ccc(CN2CCN(C(=O)c3ccncc3)CC2)c(OC)c1OC | -7.7 | 0.1 | 51.3* | -0.9 | -2.2 | -4.5
C=CCc1ccc(OCCCCCN2CCOCC2)c(OC)c1 | -7.1 | -0.3 | 59.1* | 3.0 | -0.1 | -1.4
Cc1ccc(NC(=O)C(C)n2c(C)c3cnn(-c4ccccc4)c(=O)c3c2C)cc1 (stereo not given) | 14.2 | 0.4 | 13.8 | -2.3 | . | .
Cn1c(=O)c2c(nc(NCCO)n2Cc2cccc(Br)c2)n(C)c1=O | 22.0 | 0.0 | 12.2 | -0.1 | . | .
Cc1ccc(Oc2ccc(OCC(=O)NCC3CCCO3)cc2)cc1 (stereo not given) | 16.3 | 0.1 | 74.8* | 0.2 | 0.0 | 11.2
CCC1(C)Cc2c(sc3nn[nH]c(=O)c23)CO1 (stereo not given) | 3.4 | -0.1 | 94.3* | 0.9 | 5.2 | 17.4
CCOc1ccc(/C=C(/C#N)c2ccc3c(c2)OCO3)cc1 | 14.7 | 0.2 | -0.4 | -1.2 | . | .
COC(=O)Cc1nc(NCc2ccccc2OC)c2c(C)c(C)sc2n1 | 4.1 | 0.7 | 20.2 | 0.7 | . | .
CCCS(=O)(=O)N1CCN(CC(=O)c2cccs2)CC1 | -0.5 | -0.3 | 66.6* | 2.2 | 7.1 | 17.7
CC(C)c1ccccc1NC(=O)CCc1csc(NC(=O)c2ccc(F)cc2)n1 | 23.3 | 0.1 | 1.2 | 0.6 | . | .
